# Source: PubChem (National Center for Advancing Translational Sciences (NCATS))
# FLuc counter = inhibits or activates purified firefly luciferase, miR-21 counter-screen. actives 6.9% (n = 360,000). AID 588342. purified FLuc, Km substrates, luminescence inhibition. P08659. Potency, µM (titrated, usually from 57.5 µM), usual class: inhibitors; note: nearly all actives have a fitted effect of over 55% in size
# Target sequence (P08659 whole entry, looked up): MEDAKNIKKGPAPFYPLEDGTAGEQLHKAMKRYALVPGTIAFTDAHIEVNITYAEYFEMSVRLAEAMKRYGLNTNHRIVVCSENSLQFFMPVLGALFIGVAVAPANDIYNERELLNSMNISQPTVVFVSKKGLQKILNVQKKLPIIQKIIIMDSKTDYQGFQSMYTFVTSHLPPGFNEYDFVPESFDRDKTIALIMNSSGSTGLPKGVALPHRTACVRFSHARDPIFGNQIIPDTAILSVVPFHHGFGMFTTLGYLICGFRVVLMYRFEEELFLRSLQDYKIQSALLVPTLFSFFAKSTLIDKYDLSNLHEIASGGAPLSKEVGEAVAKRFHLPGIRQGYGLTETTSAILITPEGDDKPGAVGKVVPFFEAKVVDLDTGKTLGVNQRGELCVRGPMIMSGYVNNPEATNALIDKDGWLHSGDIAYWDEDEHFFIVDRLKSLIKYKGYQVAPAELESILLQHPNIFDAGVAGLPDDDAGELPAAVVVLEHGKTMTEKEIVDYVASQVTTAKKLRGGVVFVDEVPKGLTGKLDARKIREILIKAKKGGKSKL
#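 Purified P. pyralis luciferase, 10 nM final, with Km-level 10 uM D-luciferin and 10 uM ATP in 50 mM Tris acetate pH 7.5, 10 mM Mg acetate, 0.01% Tween-20, 0.05% BSA; 6-point qHTS titration about 60 µM downward; luminescence read.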
# ELG1 genotox = genotoxicity induction in ELG1-luciferase HEK293T cells; HEK293T ELG1-luciferase reporter, luminescence, 16 h; Potency, µM (top dose mostly 46 µM), usual class: activators; actives 1.3% (n = 330,000); note: nearly all actives have a fitted effect of over 60% in size
#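 After overnight (16 hr) compound treatment at 37 °C, ELG1-luciferase HEK293T cells were lysed with ONE-Glo; luminescence quantified 30 min later at room temperature.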
# Rab9 prom act = activates the Rab9 promoter; Huh7 Rab9 promoter-luciferase reporter, luminescence, 24 h; actives 2.8% (n = 320,000); Potency, µM (titrated, usually from 9.22 µM), hits mostly activators; note: nearly all actives have a fitted effect of over 60% in size
#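 Huh7 cells stably carrying a Rab9 promoter-luciferase reporter, 1500 cells per well in OP-MEM I with 10% FBS, treated with compound 24 hours at 37C. Luciferase activity read by luminescence after 10 minutes with Amplite reagent.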
# NPC1 prom act = activators of NPC1 promoter; Potency, µM (top dose mostly 9.22 µM), usual class: activators; actives 2.4% (n = 320,000); Huh7 NPC1 promoter luciferase reporter, 24 h; note: nearly all actives have a fitted effect of over 60% in size
#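 Stably transfected Huh7 (NPC1 promoter→luciferase), 1500 cells/well in Opti-MEM + 10% FBS, 2 h settle, then compound 24 h at 37 °C. Luminescence after 10 min with Amplite reagent.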
# ELG1 repair inh = blocks ELG1-dependent DNA repair in HEK293T cells; Potency, µM (highest dose often 46.1 µM), actives largely listed as inhibitors; actives 2.3% (n = 330,000); HEK293T ELG1-luciferase reporter, luminescence, 16 h; DNA damage induced by 5-fluorouridine; AID 504467; note: nearly all actives have a fitted effect of over 55% in size
#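 DMSO vehicle served as the neutral condition. Each well held 2,000 cells given 5-fluorouridine plus compound; after 16 hr at 37 °C/5% CO2, ONE-Glo was added and luciferase measured 30 min later.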
# SMN2 splice up = increases expression of the SMN2 splice variant; Potency, µM (titrated, usually from 46.1 µM), usual class: activators; HEK293 SMN2-luciferase splicing reporter, luminescence, 30-36 h; actives 2.8% (n = 210,000); AID 1458; note: nearly all actives have a fitted effect of over 55% in size
#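 HEK293 cells carry an SMN2 […]–luciferase reporter in which exon 7 inclusion puts luciferase in frame. Cells were plated 10-12 h before compound addition, then incubated 30-36 h at 37C. ONE-Glo luminescence was read; sodium butyrate at 4.5 mM final served as control.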
# Hits are given with their value; 0 = inactive; ? = inconclusive; - = not tested or not shown; [ ] = another dose, or the depositor's remark. Only some compounds are listed: those with a hit (about 9.2% of all), similar ones and a draw of the others. Calls come from the whole dose curve; as a rule, active = well fitted curve in the direction sought with a large enough effect; inconclusive = small, poorly fitted or top-dose-only effect, or another doubt; inactive = no such curve, though single readings can be large; an effect the other way counts as inactive or inconclusive.
SMILES,FLuc counter,ELG1 genotox,Rab9 prom act,NPC1 prom act,ELG1 repair inh,SMN2 splice up
Cn1ccsc1=NC(=O)c1ccc(S(=O)(=O)C(F)F)cc1,?,?,3.5µM,?,?,-
O=C(CC(c1ccccc1)c1cc(Br)ccc1O)N1CCCCC1 (stereo not given),0,0,0,0,?,-
CC(=O)Nc1ccc(NC(=O)c2ccc(COc3ccc(C)cc3)o2)cc1,0,0,?,?,0,-
O=C(N/C=C/c1ccccc1)Nc1ccc(Cl)cc1,6.7µM,?,4.5µM,3.5µM,?,?
CCN(CC)CCNC(=O)c1ccc(NC(=O)COc2ccc3c(c2)CCC3)cc1,0,0,0,0,0,-
O=C(Nc1ccccc1C(F)(F)F)C1(S(=O)(=O)c2ccc(Cl)cc2)CC1,0,-,-,-,-,0
COc1cc(-c2nnc(SCC(=O)N(Cc3ccccc3)C(C)(C)C)o2)cc(OC)c1OC,0,0,0,0,21µM,0
CCSc1ncc(/C=N/Nc2ccc(F)cc2)n1C,11µM,0,?,?,?,11µM
CCOc1ccccc1NC(=O)C(NCCN(C)C)c1ccccc1 (stereo not given),0,0,0,0,0,0
C=CCNc1nc(-c2ccc([N+](=O)[O-])cc2)cs1,3µM,21µM,3.5µM,?,?,?
COc1ccc(OC)c(S(=O)(=O)NCC(c2ccc(N(C)C)cc2)N2CCOCC2)c1 (stereo not given),0,-,-,-,-,-
COCCn1c(SCC(=O)N2CCCCC2)nc2c([nH]c3ccccc32)c1=O,0,0,0,0,16.4µM,-
CN(C)S(=O)(=O)Oc1cccc(C(=O)Nc2ccc(Cl)c(Cl)c2)c1,4.8µM,0,2µM,3.5µM,?,0
COc1ccc(-c2ccc(NC(=O)c3ccco3)cc2)nn1,1.2µM,?,0.1µM,?,?,-
C=C(C)CSc1nncn1/N=C/c1ccc(OC)cc1,12µM,?,4µM,?,?,?
CN(C)CCCNC(=O)c1ccc(-c2cc(O)c3ncccc3c2)cc1,0,0,0,0,?,-
CC1CC1c1ccc(/C=C(\C#N)C(=O)Nc2ccc(Cl)cc2)o1 (stereo not given),4.78µM,?,3.55µM,3.55µM,?,8.91µM
C=CCOc1ccccc1/C=N/NC(=O)Cc1ccc(C)cc1,0,0,0,0,0,-
Cc1cc2nc(/C=C/c3nc4cc(C)c(C)cc4[nH]3)[nH]c2cc1C,?,0,0,0,?,-
O=c1cc(-c2ccncc2)oc2ccccc12,0,0,0,0,9.2µM,0
O=C(NCCc1ccccc1Cl)C1CCC(=O)N(C2CCCCCC2)C1 (stereo not given),0,0[9.26 µM],0,0,?,-
Cc1ccccc1COC(=O)c1nn(-c2ccccc2)nc1N,?,0,0,0,0,0
CC(C)NC(=O)CSc1ccccc1C(=O)NNC(=O)Cn1ccc(C(F)(F)F)n1,0,0,0,0,0,-
CC(C)C(=O)Nc1cccc(NC(=O)c2ccc(Cl)cc2Cl)c1,?,0,0,0,0,0
O=C(Nc1ccon1)c1ccc(OC2CCCC2)cc1,3µM,?,2µM,2.5µM,?,18µM
SMILES,FLuc counter,ELG1 genotox,Rab9 prom act,NPC1 prom act,ELG1 repair inh,SMN2 splice up
CCOC(=O)C1=CNS(=O)(=O)NC1c1ccc2ccccc2c1 (stereo not given),-,0,-,-,0,-
c1coc(CNc2ncnc3sc4c(c23)CCCCC4)c1,?,0,0,0,?,0
C=CCOc1ccc(C2=NOC(C(=O)Nc3ccc4c(c3)OCCO4)C2)cc1 (stereo not given),0,0,0,0,0,-
Cc1ccc(S(=O)(=O)Nc2ccccc2CNc2cccc(C)n2)cc1,0,0,0,0,0,0
CCn1ccc(C(=O)Nc2ccccc2Cl)n1,10.7µM,8.2µM,1.58µM,2µM,?,-
CC1Sc2ccc(S(=O)(=O)CCC(=O)N3CCN(c4cccc(Cl)c4)CC3)cc2NC1=O (stereo not given),0,0,0,0,13µM,-
Cc1ccc(NC(=S)N2CCN(S(=O)(=O)c3ccc(C)cc3)CC2)cc1,0,0,0,0,0,-
Cc1nc(Nc2ccccc2F)c2oc3ccccc3c2n1,?,0,0,0,0,-
COc1ccc(-c2cc(=O)c3ccccc3o2)cc1,6µM,21µM,2µM,2.5µM,?,10µM
Cc1nc(NC(=O)c2ccc3c(c2)OCO3)ccc1Br,9.5µM,?,3.5µM,3.2µM,?,11µM
Fc1ccc(-n2nnc(-c3nccs3)n2)cc1,3.4µM,3.7µM,0.5µM,0.5µM,?,-
O=C(Nc1nc(-c2cc(F)ccc2F)cs1)c1ccccn1,?,0,0,0,0,0
COc1ccc(N2C(=O)C(Cl)=C(NCc3ccccc3)C2=O)cc1,21.3µM,0,0,0,0,0
Cc1ccc(C(=O)CSc2nnc3c4ccccc4nc(C(C)(C)C)n23)cc1,0,0,0,0,16µM,0
Cc1csc2ncc(C(=O)NCCc3ccccc3)c(=O)n12,?,20.6µM,?,?,?,?
c1ccc2c(N3CCCCCC3)nc(-c3ccncc3)nc2c1,0,0,0,0,7.31µM,0
CN=c1scc(C)n1/N=C/c1cc(Br)c(O)c(OC)c1,16.9µM,0,0,0,?,?
O=C(Nc1ccc(-c2nc3ccccc3[nH]2)cc1)c1c(F)c(F)c(F)c(F)c1F,0,0,0,0,0,0
O=C(COc1ccc(Br)cc1Br)NC(=S)N1CCCc2ccccc21,17µM,23µM,0,0,?,0
O=C(NCCc1ccco1)C(=O)NCC1CCCN1S(=O)(=O)c1ccccc1 (stereo not given),0,0,0,0,?,-
Cc1nc(C)c(C(=O)N2CCCC(C(=O)c3ccc4ccccc4c3)C2)s1 (stereo not given),0,0,0,0,0,-
O=C(NC1CC1)c1ccc(-c2nc3ccccc3s2)s1,0.151µM,0.259µM,0.316µM,0.398µM,?,0.501µM
Cc1cccc(N2CCN(C(=O)c3cccc(N4C(=O)C5C6C=CC(C6)C5C4=O)c3)CC2C)c1 (stereo not given),0,0,0,0,13µM,-
COCc1nnc(NC(=O)c2ccc(OC)cc2OC)s1,8.49µM,8.2µM,2.51µM,2.51µM,?,11.2µM
Cc1ccc(-n2c(SCC(=O)N(C)C)nnc2-c2ccco2)cc1,0,0,0,0,0,-
SMILES,FLuc counter,ELG1 genotox,Rab9 prom act,NPC1 prom act,ELG1 repair inh,SMN2 splice up
CCOC(=O)C(C)NC(=O)Cn1ncc2c(=O)oc3ccc(C)cc3c21 (stereo not given),0,0,0,0,0,-
Cc1nc(S/C(=C/c2ccc(-c3ccc(Cl)cc3)o2)C(=O)O)n[nH]1,8.5µM,0,0,0,0,0
Cc1cc(NC(=O)CS(=O)(=O)c2cn(Cc3cccc(F)c3)c3ccccc23)no1,0,0,0,0,21µM,0
COc1ccc(NS(=O)(=O)c2cccc(NC(=O)COc3ccc(OC)cc3)c2)cc1,16.9µM,0,0,0,?,-
COc1cccc(-c2noc(-c3cccnc3)n2)c1,5.4µM,?,2.5µM,3.5µM,?,20µM
O=[N+]([O-])c1ccc(-c2ccc(S(=O)(=O)NCCN3CCCC3)cc2)cc1,0,0,0,0,?,0
C[C@H]1COC(=O)[C@H](CC(=O)OC(C)(C)C)C/C=C\C[C@H](CC(=O)N(CCO)Cc2ccccc2)C(=O)N1,-,0,-,-,0,-
